Measured values as given in article PMC7819943, “Rice protein-binding microarrays: a tool to detect cis-acting elements near promoter regions in rice”.
Over roughly 68,000 sequences, “fluorescence intensity (a.u.)” has its median near 9,100; the highest 2% begin near 16,000. The full list was thinned out, with the highest values kept by preference.

biological target: OsWRKY34 (Oryza sativa, UniProt Q0JBA9 1-250); test: protein-binding microarray (RPBM); PBS, 2% BSA, 51.3 ng/ul salmon testes DNA, 50 uM zinc acetate, 200 nM TF, 25 C, 1 h; high values mean tight binding; conditions: protein: recombinant; tags: N-terminal polyhistidine and DsRed monomer fusion (pET32a); label: CyDye5-dUTP incorporated in the synthesized complementary strand; 3' TTTTT single-stranded linker to array surface; dsDNA, one strand shown
How it was run: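 Per-feature fluorescence intensity (arbitrary units), read on an Axon 4000B scanner, is the binding signal. Transcription factors carrying an N-terminal polyhistidine tag and DsRed fusion were expressed in E. coli BL21-CodonPlus and purified on Ni–NTA. A custom Agilent array, made double-stranded by primer extension with Cy5-dUTP and blocked with 2% BSA, was incubated with 200 nM protein in PBS, 2% BSA, salmon testes DNA and 50 µM zinc acetate at 25 °C for 1 h and then washed.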

Sequence of OsWRKY34 (Q0JBA9 entry or part of it): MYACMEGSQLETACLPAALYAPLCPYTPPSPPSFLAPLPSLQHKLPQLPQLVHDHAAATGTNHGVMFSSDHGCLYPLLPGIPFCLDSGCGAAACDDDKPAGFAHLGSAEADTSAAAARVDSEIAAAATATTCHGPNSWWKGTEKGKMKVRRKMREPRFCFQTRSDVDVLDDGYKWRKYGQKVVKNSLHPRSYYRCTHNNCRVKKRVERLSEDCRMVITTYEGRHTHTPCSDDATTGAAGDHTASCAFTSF

Sequence | binding signal
TTTCTTTCCTGTTTTAGGAGGGTTTTCCACGTTAAATCTTCGGAGTCACCTAGTGCAG | 8290 fluorescence intensity (a.u.)
GAATTGTTGACCACGTGTTTCTGTTTGGACTCCTTTTTTTCGGAGTCACCTAGTGCAG | 16400 fluorescence intensity (a.u.)
TTTGACGCCGTTGACTTTTTTAAACATGCTTGATCATTCACGGAGTCACCTAGTGCAG | 13700 fluorescence intensity (a.u.)
GGTGGAGGAGGTGGGCGGGGAAAGCGGCGACGTGAGGCGGCGGAGTCACCTAGTGCAG | 14400 fluorescence intensity (a.u.)
GTGTGTTTTTCTGCCATTTTTCGCCTTAGGTCTTCGCAATCGGAGTCACCTAGTGCAG | 12300 fluorescence intensity (a.u.)
ACACCATTGACTTTTTAGCATATGTTTAACCGTTTGTCTTCGGAGTCACCTAGTGCAG | 13900 fluorescence intensity (a.u.)
TATCATTATGTCCGAACGGTATACCTTCTTGTATCATTTCCGGAGTCACCTAGTGCAG | 11200 fluorescence intensity (a.u.)
ATTTAGTTCTCAACATACCCCTTTTCATCTTTTTGTCAGACGGAGTCACCTAGTGCAG | 8840 fluorescence intensity (a.u.)
CAATGTTGTCTTGACTTTTTTTTAACGTTTAACCATTTGTCGGAGTCACCTAGTGCAG | 8940 fluorescence intensity (a.u.)
GCCATTATATCTGCAGTTCTTTTCTGTGCTAAAATTTTAGCGGAGTCACCTAGTGCAG | 17100 fluorescence intensity (a.u.)
GCCTTTTTAAATTTTTTTATCACATCAAAACTTTTTTATACGGAGTCACCTAGTGCAG | 8370 fluorescence intensity (a.u.)
TCTCCCTTTCATTTTTATGTATGTTGGAATTATTTTTGTTCGGAGTCACCTAGTGCAG | 8590 fluorescence intensity (a.u.)
TGAATTTGTGGTTTTTTTTGGGGAGGGTTTTTTTTTTCTTCGGAGTCACCTAGTGCAG | 34600 fluorescence intensity (a.u.)
TTTGGGGCGCGGGTGGGTGGCTGGGTGCGCGTCGATCGTGCGGAGTCACCTAGTGCAG | 10900 fluorescence intensity (a.u.)
AGTGACCCTTATCTCTTCACCTATCTCTCTCCCTTCCCCTCGGAGTCACCTAGTGCAG | 9580 fluorescence intensity (a.u.)
AAAAACTGGGCCAGCTTTTTGTTTTTTTTACCACCCACAGCGGAGTCACCTAGTGCAG | 9010 fluorescence intensity (a.u.)
CTTCGTCTCCGCTCCTCTCCGCCGCCTCGTCTCGTCGCCTCGGAGTCACCTAGTGCAG | 8430 fluorescence intensity (a.u.)
TTTGTGTGTCTTGTTTATATGTGCACATATCTTGTCTTGTCGGAGTCACCTAGTGCAG | 8370 fluorescence intensity (a.u.)
TTTTCTTTCCTTTATTATTTTCTTTATCCTTTTTTTCTCCCGGAGTCACCTAGTGCAG | 9250 fluorescence intensity (a.u.)
TTTTTGTTTCTATTGGAGGTTGTCATGTTTATCTACCTTTCGGAGTCACCTAGTGCAG | 9650 fluorescence intensity (a.u.)
ATTTGGTTTTATATGTTTGTGGAGTGATATATTTCGTATTCGGAGTCACCTAGTGCAG | 8350 fluorescence intensity (a.u.)

Sequence | binding signal
CGGCGGAGGAGGAGGTTTCTTGCTCGTTTCTTGGGTTGCGCGGAGTCACCTAGTGCAG | 10800 fluorescence intensity (a.u.)
TATTTTCCTACCATTTGATTTATTGTTAAATATACTTTTTCGGAGTCACCTAGTGCAG | 10200 fluorescence intensity (a.u.)
TCTCGAGGTTGTTACATTGTACTTGTCGCTAGCTCGTCATCGGAGTCACCTAGTGCAG | 8400 fluorescence intensity (a.u.)
AGTCTTTTTTCATCACATTAACCTATTATACACACATAACCGGAGTCACCTAGTGCAG | 9110 fluorescence intensity (a.u.)
AACAGCCTGTTTTTGTGTGTTTTTTTCGTAAGTAATTAGTCGGAGTCACCTAGTGCAG | 8760 fluorescence intensity (a.u.)
CACCATTGACTTTTTAGCATATGTTTGACCGTTCGTCTTACGGAGTCACCTAGTGCAG | 18200 fluorescence intensity (a.u.)
TCCCAACCACACCCACCCACCCGCCCAATCCATCCACCAACGGAGTCACCTAGTGCAG | 8860 fluorescence intensity (a.u.)
CGTTTCTTGGCTGGTTTTCTTGGGCGGCGATCGATCGATGCGGAGTCACCTAGTGCAG | 8140 fluorescence intensity (a.u.)
TTTGTGTATTATTTGTATTGTGTTTGTGAATTCAATAAATCGGAGTCACCTAGTGCAG | 8800 fluorescence intensity (a.u.)
CACCAAGCAGTCCCCTGTGTTCATCTTCTGAAGTCTGATTCGGAGTCACCTAGTGCAG | 8360 fluorescence intensity (a.u.)
TATATTTTCTTCTTCGTCACGATCGATGGGATTTTTATTTCGGAGTCACCTAGTGCAG | 9040 fluorescence intensity (a.u.)
CTTCTCTTTGTTTTCTTGTTTGCTTGCTTGGTGTAAAGAACGGAGTCACCTAGTGCAG | 16100 fluorescence intensity (a.u.)
TGGCATTTTTTTTTTCTTGTGAAAAACCGACGAGAGGAAGCGGAGTCACCTAGTGCAG | 8190 fluorescence intensity (a.u.)
CGTGTCGCACCACATCCAGCGTCCCACGGCCTACCACCGCCGGAGTCACCTAGTGCAG | 8700 fluorescence intensity (a.u.)
TTGGATTGCAGTGGGGCGGACGGCGGTGGGCGGGGCTTCTCGGAGTCACCTAGTGCAG | 27600 fluorescence intensity (a.u.)
TAACAGTTGACACAGGGAGCGGAGGGGCAGCTTGGTCATTCGGAGTCACCTAGTGCAG | 8420 fluorescence intensity (a.u.)
GCGGAGGCAGGGAGGGTTTTGGAATTTTCGGCCGCCGTTGCGGAGTCACCTAGTGCAG | 10100 fluorescence intensity (a.u.)
GTGGGCAGATTTAGTTTTAATGGGTGTGGGTACGGAGAGTCGGAGTCACCTAGTGCAG | 8900 fluorescence intensity (a.u.)
TGACTTTTTAGCATATGTTTGACCGTTCGTCTTATTCAAACGGAGTCACCTAGTGCAG | 13600 fluorescence intensity (a.u.)
GGAGGGAGTAGTATATTGGGGATTTTCAGTTGGGTCTGGGCGGAGTCACCTAGTGCAG | 14200 fluorescence intensity (a.u.)
ACGAACCTAAGCACTTCCAAATCAAATCAATCAAAGCTCTCGGAGTCACCTAGTGCAG | 56100 fluorescence intensity (a.u.)
